DT40 TDP1 no CPT = qHTS for Inhibitors of human tyrosyl-DNA phosphodiesterase 1 (TDP1): qHTS in cells in absence of CPT; Potency, µM (titrated, usually from 46.2 µM), for the others: at the highest dose activity change, negative = growth inhibition, most hits filed as inhibitors; DT40 Tdp1-/- hTDP1 cells, no CPT, ATP luminescence, 48 h; hit rate 15% among 420,000; further: potency means the concentration at half of the fitted maximal effect; nearly all actives have a fitted effect of over 55% in size
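DT40 Tdp1-/-;hTDP1 cells, no CPT (DMSO vehicle only), 400 cells/well; compounds pin-transferred; ≥48 hr, 37 °C; CellTiter-Glo 30 min RT dark, luminescence read.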
IL-1B inflam inh = inhibitors of inflammasome signaling (IL-1 beta secretion); THP-1 LPS/ATP IL-1B secretion, AlphaLISA, 16 h; hits give low values; activity change, % at 57.5 µM; hit rate 4.7% among 360,000; in the data active means activity change below about -50%; inconclusive means mostly about -30% to -49%
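THP-1 cells pretreated 1 hr with compounds (up to 57.5 uM final), then stimulated with LPS (250 ng/mL final) plus ATP (1.25 mM final); secreted IL-1B measured by AlphaLISA after 16 hr, decreased signal indicating inhibition.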
HT1080 IDH1KD tx = HT-1080 IDH1 knockdown cell toxicity (counter line); HT-1080 IDH1 knockdown viability, ATP luminescence, 48 h; Potency, µM (top dose mostly 46.1 µM), inactives show top-dose activity, negative = toxicity, actives largely listed as cytotoxic; hit rate 2% among 360,000; AID 686971;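 further: potency means the concentration at half of the fitted maximal effect; 0% = DMSO wells and -100% = cell-free medium wells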
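% activity derives from luminescence (CellTiter-Glo), normalised to DMSO and no-cell wells. HT-1080-IDH1KD cells, 750/well, had 48 h compound exposure at 37 °C.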
HT1080-NT tox = kills 2HG-producing HT-1080-NT fibrosarcoma cells; HT-1080-NT fibrosarcoma viability, CellTiter-Glo ATP luminescence, 48 h; AID 686970; hit rate 1.6% among 360,000; Potency, µM (series often up to 46.1 µM), without a hit: top-dose activity, negative = less viability, hits mostly cytotoxic;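 further: NT is the 2HG producing partner of a matched IDH1 knockdown line; potency means the concentration at half of the fitted maximal effect; 0% = DMSO-treated cells and -100% = media-only wells without cells; nearly all actives have a fitted effect of over 55% in size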
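Compounds were tested in concentration-response format on HT-1080-NT cells for 48 hours at 37 degrees C. Cell viability came from CellTiter-Glo luminescence; curves were classified by r2, response magnitude and activity.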
TDP1 cell CPT = DT40-hTDP1 cell growth loss with CPT; chicken DT40 Tdp1-/-;hTDP1 cells + 20 nM CPT, ATP luminescence, 48 h; Potency, µM (highest dose often 46.2 µM), for inactives: at the highest dose activity change, negative = growth inhibition, usual class: inhibitors; hit rate 12% among 420,000; AID 686979; further: potency means the concentration at half of the fitted maximal effect; nearly all actives have a fitted effect of over 55% in size
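Chicken DT40 Tdp1-/- cells stably complemented with human TDP1 were seeded at 400 cells/well in medium containing 20 nM camptothecin, exposed to pin-transferred compounds, and grown at 37 °C for at least 48 hr. Viability was read as ATP luminescence.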
* = called active by the depositor; u = inconclusive; x = no result given; [ ] = remark or other dose. Rows were chosen to be rich in hits. Some 19% of all compounds tested hit in one or more screens of this group. Unless noted, the call rests on the fitted dose curve; in most records, active means well fitted curve in the direction sought with a large enough effect; inconclusive means small, poorly fitted or top-dose-only effect, or another doubt; inactive means no such curve, though single readings can be large; an effect the other way counts as inactive or inconclusive. Unless noted, on the % scale 0 is the no-effect control and ±100 the full control effect.

SMILES	DT40 TDP1 no CPT	IL-1B inflam inh	HT1080 IDH1KD tx	HT1080-NT tox	TDP1 cell CPT
COc1cc(OC)c(/C=C/c2cc(/C=C/c3c(OC)cc(OC)cc3OC)[n+](C)c3ccccc23)c(OC)c1	1.1µM*	x	x	x	1.6µM*
COC(=O)C(Cc1ccccc1)NC(=O)C(CC(C)C)NC(=O)OC(C)(C)C (stereo not drawn)	-27%	19	14%	5%	0%
C[C@@H]1CN([C@H](C)CO)C(=O)c2cc(NC(=O)Nc3ccc(F)cc3)ccc2O[C@@H](C)CCCCO[C@H]1CN(C)Cc1ccc(C(=O)O)cc1	-34%	22	4%	-1%	0%
Oc1ccc(C[C@H]2CNCCN2CCc2cc(C(F)(F)F)cc(C(F)(F)F)c2)cc1	u	u	0%	u	10µM*
Cc1ccc(OCCCCn2cnc3ccccc32)cc1	21µM*	-19	-9%	6%	16µM*
COc1cccc(NC(=O)CCN2CCN(c3ccccc3)CC2)c1	10µM*	x	x	x	u
CCN(c1ccccc1)S(=O)(=O)c1cc(C(=O)NCC(c2ccco2)N2CCCCC2)ccc1C (stereo not drawn)	u	-79*	-10%	-14%	u
CCCC1=C(C(=O)OCC)C(c2cccnc2)n2nc(C)nc2N1 (stereo not drawn)	-5%	-2	3%	10%	8%
O=C(Nc1ccccc1N1CCCCC1)C1=COCCO1	12µM*	34	0%	-17%	u
CSCC(=O)NC1CCCc2c1cnn2-c1ccc(C)c(C)c1 (stereo not drawn)	u	-7	-6%	-4%	-12%
Cc1ncc2c(c1CNC(=O)/C=C/c1cccs1)CCN(C(=O)C1CC(=O)OC13CCCCC3)C2 (stereo not drawn)	-9%	x	x	x	8%[9.04 µM]
COc1ccc(-c2noc(CSc3nnc(C)n3-c3ccc(OC)cc3)n2)cc1	u	x	x	x	-19%
CCCS(=O)(=O)c1c(S(=O)(=O)CCC)c2ccc(C(N)=O)cn2c1C(=O)c1ccc(OC)cc1	-25%	23	-20%	-3%	12%
Cc1cc(=O)[nH]c(N/N=C/c2cc(C)n(CC(F)(F)F)c2C)n1	7.3µM*	10	-6%	-18%	8.2µM*
CCOC(=O)N1CCN(S(=O)(=O)c2ccc3c(c2)SC(C)C(=O)N3)CC1 (stereo not drawn)	9.2µM*	19	-11%	-1%	13µM*
COc1ccc(N2C(=O)CN(Cc3cc(OC)c(OC)c(OC)c3)C2=S)cc1	23µM*	8	-23%	-2%	16µM*
CC(C)(C)c1ccccc1NC(=S)NC1CCCCC1	18µM*	2	-1%	11%	u
Cc1cc(=O)[nH]c(N=N/C(=N/Nc2ccc(O)cc2)c2ccccc2)n1	6.5µM*	112	u	-19%	5.8µM*
Clc1ccccc1CSc1cnnc2ccccc12	u	-16	u	u	u
COc1ccc(C=C2NC(=O)NC2=O)cc1O	-23%	-15	-6%	0%	1%
CC(C)(C)C(=O)CN1C2=NCCCN2c2ccccc21	9%	-7	9%	6%	-1%
Cc1ccsc1C(=O)N/N=C/C=C/c1ccccc1[N+](=O)[O-]	u	-4	-5%	-7%	21µM*
CCOC(=O)N1CCC2(CC1)C(C(=O)C13CC4CC(CC(C4)C1)C3)C2(C#N)C#N (stereo not drawn)	u	-54*	-1%	-3%	u
Cc1cc(OC(C)C(=O)NCCCn2ccnc2)c2c(C)c(C)c(=O)oc2c1 (stereo not drawn)	0%	-3	0%	-6%	5%
Cc1nn(-c2ccc(N3CCOCC3)nn2)c(C)c1CCC(=O)NCc1ccc(OC(C)C)cc1	-23%	x	x	x	-29%
SMILES	DT40 TDP1 no CPT	IL-1B inflam inh	HT1080 IDH1KD tx	HT1080-NT tox	TDP1 cell CPT
CCOC(=O)c1cnc(-n2nc(C)cc2C)nc1Nc1ccc(O)cc1	2.9µM*	0	9%	15%	2.3µM*
CC(C)(C)c1ccc(S(=O)(=O)/C=C/C#N)cc1	0.56µM*	x	x	x	0.79µM*
CC1=C(C(=O)N2CCCCCC2)CC(CC(=O)NCCc2ccccn2)C(=O)N1Cc1ccc(C(C)(C)C)cc1 (stereo not drawn)	16µM*	u	u	-1%	18µM*
COc1ccc(S(=O)(=O)N2CCOCC2)cc1NC(=O)COC(=O)CC1CC2CCC1C2 (stereo not drawn)	-6%	15	3%	0%	-26%
CCC1CCCCN1c1nc(-c2ccncc2)nc2ccccc12 (stereo not drawn)	u	-7	u	18µM*	29µM*
O=C(NNc1ccccc1)NC(Cc1ccccc1)C(=O)O (stereo not drawn)	6%	19	8%	6%	5%
Cc1cc(C(=O)N/N=C/c2c(C)nn(-c3ccccc3)c2C)c(C)o1	-20%	-12	18%	19%	6%
CCN1C(=O)C2(C(C#N)=C(N)Oc3c2c(C)nn3-c2ccccc2)c2ccccc21 (stereo not drawn)	16µM*	7	u	-3%	18µM*
COC1=CC(=O)C=C(OC)C1(O)CC(C)=O	3.7µM*	1	5%	0%	4.1µM*
CC[C@@]1(c2ccccc2OC)C(=O)N(C(=O)OC)N1C(=O)OC	u	-87*	-12%	-27%	u
Cc1nc(-c2ccccc2Cl)sc1C(=O)/C=C/N(C)C	5%	-26	3%	7%	15%
C=C1CC2C3CC[C@@]4(OCOC45COCO5)[C@@]3(C)C(O)CC2[C@@]2(C)CCC(=O)C=C12 (stereo partly drawn)	18µM*	-101*	u	-25%	u
COC(=O)c1c(C)[nH]c(C(=O)C(C)OC(=O)C2CC2)c1C (stereo not drawn)	u	34	0%	8%	-4%
CCOC(=O)[C@H]1[C@H]2COc3ccc(OC)cc3[C@@H]2N2C(=O)c3cc(OC)c(OC)cc3NC(=O)[C@@]12C	-66%	-55*	-17%	3%	-35%
CCOC(=O)c1c(C)nc(C)c(C(=O)OCC)c1-c1ccc(OC)cc1	u	21	3%	15%	u
CC1(C)CC(=O)c2c(nc(SCC(=O)Nc3nsc(-c4ccccc4)n3)c(C#N)c2-c2ccccc2)C1	4.6µM*	u	12%	14%	5.2µM*
Cc1cc(C)n(CC(=O)NNC(=O)c2ccc(NC(=O)CC#N)cc2)n1	13%	18	0%	5%	0%

Screening data as filed in PubChem BioAssay.
